Assay results published in the supplement of paper PMC10849652.
The full data set covers some 8,800 targets. This sample favours those with a hit. About 0.5% of all pairs of compound and target were hits.

Key:
Assay in all cases: log2 fold change, soluble protein after heating vs DMSO (PISA); higher = thermal stabilisation; K562 lysate, 10 uM; active = over 0.2 and 3.5 SD of the protein, either way, in both replicates (recomputed)
vemurafenib = compound: CCCS(=O)(=O)Nc1ccc(F)c(C(=O)c2c[nH]c3ncc(-c4ccc(Cl)cc4)cc23)c1F [vemurafenib]
Method in brief: (§1)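 Soluble protein was defined as the supernatant remaining after 21,000xg for 90 min, following pooling of heated aliquots and adjustment to 0.5% NP-40 at 4°C. Before that, crude K562 extract at 1 mg/mL protein in PBS pH 7.4 with 1 mM MgCl2 was treated with 10 μM compound for 30 min and heated for 3 min across 48°C-58°C. Quantification used TMTpro 16plex LC-MS/MS with channel sums equalised, and values are log-two fold changes in thermal stability relative to solvent controls from duplicates.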

[1] = compound: CCCS(=O)(=O)Nc1ccc(F)c(C(=O)c2c[nH]c3ncc(Cl)cc23)c1F
Method in brief: as §1

barasertib = compound: CCN(CCCOc1ccc2c(Nc3cc(CC(=O)Nc4cccc(F)c4)[nH]n3)ncnc2c1)CCOP(=O)(O)O [barasertib]
Method in brief: as §1

[2] = compound: CC[C@@H]1C(=O)N(C)c2cnc(Nc3ccc(C(=O)NC4CCN(C)CC4)cc3OC)nc2N1C1CCCC1
Method in brief: as §1

volasertib = compound: CC[C@@H]1C(=O)N(C)c2cnc(Nc3ccc(C(=O)N[C@H]4CC[C@H](N5CCN(CC6CC6)CC5)CC4)cc3OC)nc2N1C(C)C [volasertib]
Method in brief: as §1

[3] = compound: CCn1c(C(=O)N(C2CC2)C2CC2)cc2c3c(ncn3C)c(Nc3cc(C)n(C)n3)nc21
Method in brief: as §1

[4] = compound: CCn1cc(-c2ccnc3[nH]c(-c4cccc(CN(C)C)c4)cc23)c(-c2ccc(NC(=O)N(C)C)cc2)n1
Method in brief: as §1

[5] = compound: CN1CCC(CNc2ccc3ncc(-c4cccc(OC(F)(F)F)c4)n3n2)CC1
Method in brief: as §1

saracatinib = compound: CN1CCN(CCOc2cc(OC3CCOCC3)c3c(Nc4c(Cl)ccc5c4OCO5)ncnc3c2)CC1 [saracatinib]
Method in brief: as §1

sotrastaurin = compound: CN1CCN(c2nc(C3=C(c4c[nH]c5ccccc45)C(=O)NC3=O)c3ccccc3n2)CC1 [sotrastaurin]
Method in brief: as §1

Measured: log2 fold change

PRKACA (UniProt P17612)
inactive: vemurafenib -0.036 | [1] -0.016 | barasertib 0.006 | [2] 0.095 | volasertib -0.043 | [3] -0.081 | [4] -0.418 | [5] 0.351 | saracatinib -0.075 | sotrastaurin 0.216

PHACTR4 isoform 2 (UniProt Q8IZ21)
Sequence of UniProt Q8IZ21 (Q8IZ21 whole entry, looked up): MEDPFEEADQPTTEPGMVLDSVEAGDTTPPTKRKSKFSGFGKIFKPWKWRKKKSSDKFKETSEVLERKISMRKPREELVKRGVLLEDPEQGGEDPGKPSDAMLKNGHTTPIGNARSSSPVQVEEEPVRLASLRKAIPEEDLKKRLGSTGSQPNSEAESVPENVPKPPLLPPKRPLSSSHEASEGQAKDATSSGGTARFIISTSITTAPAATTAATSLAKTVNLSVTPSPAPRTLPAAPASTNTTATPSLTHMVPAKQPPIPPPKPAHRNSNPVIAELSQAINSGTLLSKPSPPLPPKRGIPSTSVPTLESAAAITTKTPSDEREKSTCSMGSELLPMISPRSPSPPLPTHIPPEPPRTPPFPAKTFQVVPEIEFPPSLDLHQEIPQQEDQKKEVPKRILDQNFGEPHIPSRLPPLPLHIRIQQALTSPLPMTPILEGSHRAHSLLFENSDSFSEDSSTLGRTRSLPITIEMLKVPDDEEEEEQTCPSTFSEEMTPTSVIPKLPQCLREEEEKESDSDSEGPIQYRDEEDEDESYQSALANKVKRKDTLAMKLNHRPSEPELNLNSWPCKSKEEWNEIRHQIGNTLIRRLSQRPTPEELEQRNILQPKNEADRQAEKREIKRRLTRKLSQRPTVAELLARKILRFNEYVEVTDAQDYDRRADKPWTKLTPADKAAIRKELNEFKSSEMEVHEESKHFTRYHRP
active: [4] 0.836
inactive: vemurafenib 0.011 | [1] 0.011 | barasertib -0.008 | [2] 0.065 | volasertib 0.023 | [3] -0.003 | [5] -0.178 | saracatinib 0 | sotrastaurin 0.013

PPIL3 (UniProt Q9H2H8)
Sequence of UniProt Q9H2H8 (Q9H2H8 whole entry, looked up): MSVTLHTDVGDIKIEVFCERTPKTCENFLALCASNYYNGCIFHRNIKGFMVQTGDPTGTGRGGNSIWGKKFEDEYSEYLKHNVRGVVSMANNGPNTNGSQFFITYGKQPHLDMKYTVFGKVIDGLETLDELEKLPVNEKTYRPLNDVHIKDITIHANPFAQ
inactive: vemurafenib 0.048 | [1] -0.017 | barasertib 0.099 | [2] -0.004 | volasertib -0.007 | [3] 0.027 | [4] 0.067 | [5] 0.021 | saracatinib 0.004 | sotrastaurin -0.03

PFAS (UniProt O15067)
inactive: vemurafenib 0.029 | [1] 0.023 | barasertib 0.015 | [2] -0.048 | volasertib -0.091 | [3] 0 | [4] -0.023 | [5] 0.001 | saracatinib -0.013 | sotrastaurin -0.015

PRKDC (UniProt P78527)
inactive: vemurafenib 0.132 | [1] 0.014 | barasertib -0.009 | [2] -0.058 | volasertib -0.062 | [3] 0.063 | [4] -0.12 | [5] 0.097 | saracatinib -0.007 | sotrastaurin 0.048

PTGR2 (UniProt Q8N8N7)
inactive: vemurafenib -0.029 | [1] 0.04 | barasertib -0.022 | [2] 0.056 | volasertib -0.039 | [3] 0.069 | [4] 0.012 | [5] 0.092 | saracatinib -0.021 | sotrastaurin 0.1

PIK3C3 (UniProt Q8NEB9)
inactive: vemurafenib 0.032 | [1] 0.019 | barasertib -0.012 | [2] 0.098 | volasertib -0.025 | [3] -0.075 | [4] -0.226 | [5] 0.121 | saracatinib 0.008 | sotrastaurin 0.007

PTPN7 isoform 3 (UniProt P35236)
Sequence of UniProt P35236 (P35236 whole entry, looked up): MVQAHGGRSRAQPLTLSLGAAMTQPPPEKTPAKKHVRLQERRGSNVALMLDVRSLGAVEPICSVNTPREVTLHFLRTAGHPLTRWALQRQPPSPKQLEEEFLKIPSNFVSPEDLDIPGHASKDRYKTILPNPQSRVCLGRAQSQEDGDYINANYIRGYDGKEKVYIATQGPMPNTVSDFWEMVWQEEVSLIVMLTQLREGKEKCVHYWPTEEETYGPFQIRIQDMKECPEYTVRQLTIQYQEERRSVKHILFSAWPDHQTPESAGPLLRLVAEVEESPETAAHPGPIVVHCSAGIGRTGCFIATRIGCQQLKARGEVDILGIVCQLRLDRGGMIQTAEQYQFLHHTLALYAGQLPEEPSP
inactive: vemurafenib 0.016 | [1] 0.06 | barasertib 0.026 | [2] -0.025 | volasertib -0.06 | [3] 0.063 | [4] -0.076 | [5] 0.124 | saracatinib 0.005 | sotrastaurin 0.015

POMP (UniProt Q9Y244)
Sequence of UniProt Q9Y244 (Q9Y244 whole entry, looked up): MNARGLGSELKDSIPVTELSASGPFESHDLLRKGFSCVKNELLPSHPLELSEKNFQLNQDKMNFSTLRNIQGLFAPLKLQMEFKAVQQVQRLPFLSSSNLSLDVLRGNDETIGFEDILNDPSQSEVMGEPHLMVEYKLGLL
inactive: vemurafenib -0.022 | [1] 0.001 | barasertib -0.034 | [2] 0.039 | volasertib -0.007 | [3] -0.028 | [4] 0.065 | [5] -0.061 | saracatinib 0.056 | sotrastaurin -0.064

PPP2CA (UniProt P67775)
inactive: vemurafenib 0.061 | [1] -0.008 | barasertib -0.012 | [2] 0.032 | volasertib -0.012 | [3] 0.02 | [4] 0.13 | [5] 0.049 | saracatinib 0.039 | sotrastaurin -0.047

PTGS1 isoform 6 (UniProt P23219)
Sequence of UniProt P23219 (P23219 whole entry, looked up): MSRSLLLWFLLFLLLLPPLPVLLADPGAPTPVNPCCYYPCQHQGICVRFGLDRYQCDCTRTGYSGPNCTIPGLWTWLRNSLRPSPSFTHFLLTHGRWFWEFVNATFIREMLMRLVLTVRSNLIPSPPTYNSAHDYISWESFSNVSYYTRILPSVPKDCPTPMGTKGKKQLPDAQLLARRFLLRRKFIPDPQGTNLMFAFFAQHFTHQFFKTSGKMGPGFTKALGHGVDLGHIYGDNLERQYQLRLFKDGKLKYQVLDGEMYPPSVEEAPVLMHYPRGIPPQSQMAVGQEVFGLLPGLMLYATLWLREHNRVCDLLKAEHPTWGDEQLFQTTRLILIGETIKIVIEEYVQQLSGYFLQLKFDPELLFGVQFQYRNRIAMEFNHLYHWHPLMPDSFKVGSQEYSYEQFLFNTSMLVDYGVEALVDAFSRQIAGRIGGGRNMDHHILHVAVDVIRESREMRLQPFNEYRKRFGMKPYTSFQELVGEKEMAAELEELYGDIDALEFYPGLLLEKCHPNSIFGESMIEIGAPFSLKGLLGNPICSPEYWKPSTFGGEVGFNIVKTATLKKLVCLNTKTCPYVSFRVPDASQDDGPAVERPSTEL
inactive: vemurafenib 0.058 | [1] 0.076 | barasertib 0.039 | [2] 0.005 | volasertib -0.022 | [3] -0.012 | [5] 0.134 | saracatinib -0.033 | sotrastaurin 0.065
active: [4] -0.279

PITRM1 isoform 2 (UniProt Q5JRX3)
inactive: vemurafenib -0.026 | [1] 0.001 | barasertib -0.01 | [2] -0.018 | volasertib 0.127 | [3] -0.008 | [4] 0.07 | [5] -0.048 | saracatinib -0.021 | sotrastaurin 0.007

PTMA (UniProt P06454)
Sequence of UniProt P06454 (P06454 whole entry, looked up): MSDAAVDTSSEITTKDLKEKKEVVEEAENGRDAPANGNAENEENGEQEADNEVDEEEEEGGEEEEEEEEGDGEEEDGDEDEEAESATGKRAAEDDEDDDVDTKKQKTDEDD
inactive: vemurafenib 0.022 | [1] -0.049 | barasertib 0.018 | [2] 0.06 | volasertib 0.004 | [3] -0.031 | saracatinib -0.061 | sotrastaurin 0.04
active: [4] 0.569 | [5] -0.337

PPP4R2 (UniProt Q9NY27)
inactive: vemurafenib -0.033 | [1] 0.026 | barasertib -0.041 | [2] 0.057 | volasertib -0.014 | [3] -0.042 | [4] 0.21 | [5] 0.028 | saracatinib -0.007 | sotrastaurin 0.006

PDE2A (UniProt O00408)
inactive: [1] -0.015 | barasertib -0.015 | [2] -0.215 | volasertib 0.041 | [3] -0.173 | [4] -0.135 | [5] 0.023 | saracatinib -0.042 | sotrastaurin 0.039
active: vemurafenib 0.374

PCBD2 (UniProt Q9H0N5)
Sequence of UniProt Q9H0N5 (Q9H0N5 whole entry, looked up): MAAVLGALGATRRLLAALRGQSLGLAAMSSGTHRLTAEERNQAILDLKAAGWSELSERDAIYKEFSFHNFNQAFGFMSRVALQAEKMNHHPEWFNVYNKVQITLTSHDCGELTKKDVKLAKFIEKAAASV
inactive: vemurafenib 0.004 | [1] -0.017 | barasertib 0.013 | [2] 0.018 | volasertib 0.016 | [3] 0.031 | [4] -0.237 | [5] 0.11 | saracatinib -0.05 | sotrastaurin 0.055

PGLS (UniProt O95336)
Sequence of UniProt O95336 (O95336 whole entry, looked up): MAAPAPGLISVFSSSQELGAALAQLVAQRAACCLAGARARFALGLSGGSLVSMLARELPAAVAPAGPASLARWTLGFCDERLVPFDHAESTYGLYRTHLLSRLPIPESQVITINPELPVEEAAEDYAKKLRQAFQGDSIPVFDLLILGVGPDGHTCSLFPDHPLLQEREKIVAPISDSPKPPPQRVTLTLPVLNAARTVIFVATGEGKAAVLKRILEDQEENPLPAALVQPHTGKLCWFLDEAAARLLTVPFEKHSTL
inactive: vemurafenib -0.033 | [1] -0.027 | barasertib 0.067 | [2] -0.055 | volasertib 0.027 | [3] 0.036 | [4] 0.051 | [5] -0.114 | saracatinib 0.039 | sotrastaurin 0.006

PI4K2A (UniProt Q9BTU6)
inactive: vemurafenib -0.025 | [1] 0.037 | barasertib 0.041 | [2] -0.009 | volasertib -0.027 | [3] 0.004 | [4] 0.019 | [5] 0.042 | saracatinib -0.037 | sotrastaurin 0.102

PDS5A (UniProt Q29RF7)
inactive: vemurafenib 0.023 | [1] 0.031 | barasertib 0.064 | [2] -0.057 | volasertib -0.029 | [3] 0.054 | [4] -0.12 | [5] -0.019 | saracatinib 0.007 | sotrastaurin 0.026

PYCR2 (UniProt Q96C36)
Sequence of UniProt Q96C36 (Q96C36 whole entry, looked up): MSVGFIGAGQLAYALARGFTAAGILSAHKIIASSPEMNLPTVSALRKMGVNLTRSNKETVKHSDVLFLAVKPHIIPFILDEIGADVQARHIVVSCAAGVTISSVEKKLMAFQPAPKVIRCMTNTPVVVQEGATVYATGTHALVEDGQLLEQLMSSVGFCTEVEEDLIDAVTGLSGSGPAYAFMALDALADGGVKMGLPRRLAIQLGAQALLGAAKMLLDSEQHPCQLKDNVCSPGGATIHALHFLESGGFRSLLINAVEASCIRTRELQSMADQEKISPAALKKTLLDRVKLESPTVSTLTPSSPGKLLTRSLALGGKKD
inactive: vemurafenib 0.004 | [1] -0.005 | barasertib 0.006 | [2] 0.036 | volasertib 0.016 | [3] -0.001 | [4] 0.099 | [5] 0.012 | saracatinib -0.012 | sotrastaurin -0.014

PRMT7 (UniProt Q9NVM4)
Sequence of UniProt Q9NVM4 (Q9NVM4 whole entry, looked up): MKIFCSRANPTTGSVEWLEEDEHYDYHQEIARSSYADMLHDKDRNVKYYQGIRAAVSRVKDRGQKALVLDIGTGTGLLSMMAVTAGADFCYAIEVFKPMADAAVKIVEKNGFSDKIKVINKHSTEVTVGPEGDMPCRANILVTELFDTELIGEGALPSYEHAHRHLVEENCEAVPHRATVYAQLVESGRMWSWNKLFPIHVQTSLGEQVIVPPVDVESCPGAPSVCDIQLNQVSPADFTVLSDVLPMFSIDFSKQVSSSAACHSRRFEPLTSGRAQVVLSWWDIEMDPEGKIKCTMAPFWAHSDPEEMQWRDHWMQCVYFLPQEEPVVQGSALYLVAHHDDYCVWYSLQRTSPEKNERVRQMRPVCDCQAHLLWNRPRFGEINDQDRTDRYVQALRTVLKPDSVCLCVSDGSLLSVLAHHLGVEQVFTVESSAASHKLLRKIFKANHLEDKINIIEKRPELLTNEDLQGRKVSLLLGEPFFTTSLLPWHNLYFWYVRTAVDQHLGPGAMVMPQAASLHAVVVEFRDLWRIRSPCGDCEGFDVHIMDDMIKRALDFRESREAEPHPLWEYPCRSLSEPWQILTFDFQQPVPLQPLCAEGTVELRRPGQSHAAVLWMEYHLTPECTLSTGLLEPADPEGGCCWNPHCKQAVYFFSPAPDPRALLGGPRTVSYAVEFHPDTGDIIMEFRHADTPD
inactive: vemurafenib 0.058 | [1] -0.006 | barasertib 0.018 | [2] -0.02 | volasertib 0.001 | [3] -0.013 | [4] 0.013 | [5] 0.003 | saracatinib 0.045 | sotrastaurin 0.009

PKP3 isoform 2 (UniProt Q9Y446)
Sequence of UniProt Q9Y446 (Q9Y446 whole entry, looked up): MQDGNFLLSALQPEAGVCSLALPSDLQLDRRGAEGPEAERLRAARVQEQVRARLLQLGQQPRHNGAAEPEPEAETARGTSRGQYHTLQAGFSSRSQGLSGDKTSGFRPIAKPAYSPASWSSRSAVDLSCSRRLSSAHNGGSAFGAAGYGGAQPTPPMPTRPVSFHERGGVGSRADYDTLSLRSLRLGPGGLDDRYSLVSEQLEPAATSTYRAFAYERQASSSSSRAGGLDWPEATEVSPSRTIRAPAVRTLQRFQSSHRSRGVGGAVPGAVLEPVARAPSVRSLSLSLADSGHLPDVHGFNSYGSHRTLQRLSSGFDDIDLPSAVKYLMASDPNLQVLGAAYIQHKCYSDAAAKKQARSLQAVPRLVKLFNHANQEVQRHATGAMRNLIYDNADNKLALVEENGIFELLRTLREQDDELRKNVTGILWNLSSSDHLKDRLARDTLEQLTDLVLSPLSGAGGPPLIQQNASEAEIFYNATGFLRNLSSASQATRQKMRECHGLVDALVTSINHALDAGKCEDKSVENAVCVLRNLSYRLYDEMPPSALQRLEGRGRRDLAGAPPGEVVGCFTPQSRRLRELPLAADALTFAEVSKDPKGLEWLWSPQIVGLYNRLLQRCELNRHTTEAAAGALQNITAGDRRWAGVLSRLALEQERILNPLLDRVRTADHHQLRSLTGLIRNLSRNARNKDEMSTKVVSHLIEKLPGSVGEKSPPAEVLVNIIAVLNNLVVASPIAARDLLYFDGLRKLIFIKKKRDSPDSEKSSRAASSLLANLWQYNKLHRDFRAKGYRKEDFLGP
inactive: vemurafenib -0.087 | [1] 0.05 | barasertib -0.01 | [2] 0.061 | volasertib -0.005 | [3] 0.05 | [4] 0.027 | [5] -0.088 | saracatinib -0.037 | sotrastaurin 0.001

PMS2 (UniProt P54278)
inactive: vemurafenib -0.015 | [1] -0.028 | barasertib 0.033 | [2] -0.072 | volasertib -0.147 | [3] 0.101 | [4] -0.02 | [5] 0.012 | saracatinib -0.004 | sotrastaurin 0.001

PDXDC1 (UniProt Q6P996)
inactive: vemurafenib -0.005 | [1] -0.02 | barasertib 0.008 | [2] 0.03 | volasertib -0.059 | [3] -0.004 | [4] -0.031 | [5] -0.067 | saracatinib -0.005 | sotrastaurin 0.015

PI4KB (UniProt Q9UBF8)
active: vemurafenib 0.222
inactive: [1] 0.011 | barasertib -0.051 | [2] 0.049 | volasertib -0.026 | [3] -0.016 | [4] -0.038 | [5] 0.134 | saracatinib -0.006 | sotrastaurin 0.012

PRAME (UniProt P78395)
inactive: vemurafenib 0.028 | [1] -0.012 | barasertib 0.003 | [2] -0.086 | volasertib -0.009 | [3] 0.017 | [4] -0.058 | [5] 0.011 | saracatinib 0 | sotrastaurin 0.018

POC5 (UniProt Q8NA72)
Sequence of UniProt Q8NA72 (Q8NA72 whole entry, looked up): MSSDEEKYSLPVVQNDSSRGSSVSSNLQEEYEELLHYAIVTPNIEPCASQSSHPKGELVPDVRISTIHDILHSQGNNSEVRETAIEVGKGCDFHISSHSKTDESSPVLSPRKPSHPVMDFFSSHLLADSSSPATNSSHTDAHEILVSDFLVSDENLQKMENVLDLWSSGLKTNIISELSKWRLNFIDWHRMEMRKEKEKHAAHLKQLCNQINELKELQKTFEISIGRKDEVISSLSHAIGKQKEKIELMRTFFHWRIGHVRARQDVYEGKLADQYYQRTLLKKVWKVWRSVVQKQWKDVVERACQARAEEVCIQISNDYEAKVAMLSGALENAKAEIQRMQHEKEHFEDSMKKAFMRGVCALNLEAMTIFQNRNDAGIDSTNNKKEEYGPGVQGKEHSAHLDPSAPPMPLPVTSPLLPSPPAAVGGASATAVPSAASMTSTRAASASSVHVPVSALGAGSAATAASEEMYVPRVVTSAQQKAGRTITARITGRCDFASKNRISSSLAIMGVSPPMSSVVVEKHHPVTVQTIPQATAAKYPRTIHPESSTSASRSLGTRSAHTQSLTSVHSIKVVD
inactive: vemurafenib -0.062 | [1] -0.049 | barasertib 0.014 | [2] 0.17 | volasertib 0 | [3] -0.045 | [4] 0.021 | [5] -0.011 | saracatinib -0.087 | sotrastaurin -0.046
